# Screens from PubChem BioAssay.
# Cycloheximide cs: Cycloheximide Counterscreen for Small Molecule Inhibitors of Shiga Toxin; cell reporter, cycloheximide protein synthesis inhibition counterscreen; max response, %; 300,000 tested, 12% active; in the data active = max response mostly above about 13%, no sharp cut-off; inactive = mostly below about 14%; also: read at 38.3 µM for the half of the compounds with a filed dose; 0% is about no effect
# Shiga toxin inh: A qHTS for Small Molecule Inhibitors of Shiga Toxin; Vero cells, Shiga toxin protein synthesis inhibition reporter; inhibition, % at 38.7 µM; 290,000 tested, 9.2% active; in the data active = inhibition mostly above about 28%, no sharp cut-off; inactive = mostly below about 43%; also: 0% is about no effect
# Pf growth 96h: Primary qHTS for delayed death inhibitors of the malarial parasite plastid, 96 hour incubation | 320,000 tested, 6.9% active | P. falciparum luciferase reporter growth, 96 h | AID 504834, 2011 | Potency, µM (doses to about 28.7 µM), inactives show at the highest dose activity change, negative = inhibition, hits mostly inhibitors; also: potency is read from the fitted curve at half-maximal effect; % is scaled to controls: 0 for no effect and ±100 for the full control effect
#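 Plates of compound plus infected erythrocytes (2% hematocrit, 0.05% parasitemia final) incubate 96 hours, 37 C, 5% CO2. Detection reagent added; reduced luminescence from the parasites' luciferase reporter flags inhibition.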
# Pf growth 48h: Primary qHTS for delayed death inhibitors of the malarial parasite plastid, 48 hour incubation; 310,000 tested, 5.9% active; P. falciparum luciferase growth in erythrocytes, 48 h; Potency, µM (doses to about 28.7 µM), inactives show at the top dose activity change, negative = inhibition, usual class: inhibitors; also: potency is read from the fitted curve at half-maximal effect; % is scaled to controls: 0 for no effect and ±100 for the full control effect
#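 First compound was added to culture medium, then infected red cells at 0.1% parasitemia and 2% hematocrit (final). After incubation at 37 C under 5% CO2, luciferase detection reagent was dispensed and light output recorded.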
# Marburg entry inh: qHTS for inhibitors of binding or entry into cells for Marburg Virus | Marburg virus pseudotyped entry inhibition, cell reporter | Potency, µM (top dose mostly 37.8 µM), for inactives: top-dose activity change, negative = inhibition, actives largely listed as inhibitors | 300,000 tested, 1.8% active | AID 540276, 2011; calls by dose curve; tested in HEK293 cells; also: potency is read from the fitted curve at half-maximal effect; % is scaled to controls: 0 for no effect and ±100 for the full control effect
# Lassa entry inh: qHTS for Inhibitors of binding or entry into cells for Lassa Virus | Lassa virus pseudotype entry inhibition, cell reporter | Potency, µM (titrated, usually from 37.9 µM), inactives show at the highest dose activity change, negative = inhibition, most hits filed as inhibitors | 300,000 tested, 1.2% active; calls by dose curve; tested in HEK293 cells; also: potency is read from the fitted curve at half-maximal effect; % is scaled to controls: 0 for no effect and ±100 for the full control effect; nearly all actives have a fitted effect of over 50% in size
# * = called active by the depositor; ? = inconclusive; · = not tested or not shown; + = active, no number; [ ] = another dose, or the depositor's remark. Hits are enriched below; roughly 19% of the tested compounds scored in any of these assays. Unless noted, calls follow the shape of the dose curve; as a rule, active = well fitted inhibition curve with a large enough effect; inconclusive = small, poorly fitted or top-dose-only effect, or another doubt; inactive = no such curve, though single readings can be large or run the other way.
SMILES,Cycloheximide cs,Shiga toxin inh,Pf growth 96h,Pf growth 48h,Marburg entry inh,Lassa entry inh
COc1ccc(NC(=O)C(C)Sc2ccccc2)cc1 (stereo not given),54.9*,88.4*,-10.1%,·,2.6%,?
Cc1cc(Nc2nc3ccccc3nc2Cl)n(-c2ccccc2)n1,-4.3,-8.7,?,·,?,?
CCC(C)N=C1Sc2nc3ccc(C)cc3cc2CN1CCOC (stereo not given),4.7,-2.9,-5.1%,?,16.2%[46.1 µM],10.9%
O=C(C1=COCCO1)N1CCN(S(=O)(=O)c2cccc(Br)c2)CC1,·,·,-19.4%,0.6%,·,·
Cc1ccc(NC(=O)C2(c3ccc([N+](=O)[O-])cc3)CCCC2)cc1,-0.3,-21.4,-3.3%,2.62µM*,·,·
COc1ccc(C(=O)COC(=O)c2ccc(NC(=O)c3ccccc3)cc2)cc1,1.1,3.1,11.0%,20.6%,-3.8%,-4.5%
COc1ccccc1NC(=O)Cc1noc(CSc2cc(C)c3ccccc3n2)n1,-2.6,-1.5,-24.8%,-25.3%,-11.2%,11.9%
N#CC1=C(N)SC(N)=C(C#N)C1c1ccc(C(F)(F)F)cc1,-2.2,6.2,9.28µM*,-24.2%,7.5%,·
CSc1ccc(CN(C)C(C)C(=O)NCC2CCCCC2)cc1 (stereo not given),2.2,52.8,-11.1%,?,11.2µM*,16.4%[46.1 µM]
O=C(NC(=S)N1CCN(c2ccccc2)CC1)c1ccccc1,7.6,2.4,4.65µM*,10.4µM*,·,·
Cc1ccccc1-c1noc(CCC(=O)NC2CCCCC2)n1,-3.6,-10.6,10.4µM*,5.4%,-6.6%[46.1 µM],5.7%[46.1 µM]
COc1ccc(CCNC(=O)CSc2nc3[nH]ncc3c(=O)n2-c2ccccc2OC)cc1OC,1.1,-6.4,3.9%,-23.8%,·,·
COc1ccc(C(=O)N/N=C(/C)c2ccc(N3CCCCC3)cc2)cc1,30.4*,74.3*,13.5%,-1.8%,0.7%,?
O=C(OCc1c(Cl)cccc1Cl)c1cccnc1Cl,-3.5,-9.7,-6.2%,·,-2.1%,-5.5%
CN(CC(=O)Nc1cccc(F)c1)C(=O)CN1C(=O)C2CC=CCC2C1=O (stereo not given),·,·,11.1%,-0.6%,-2.4%,-10.9%
COc1ccc(C(C)NCCC(c2ccc(OC(C)C)cc2)c2ccccc2OC)cc1 (stereo not given),-9.5,-17.3,?,?,?,-25.9%[46.1 µM]
COc1ccc(CN(C)C(=O)Cc2c[nH]c3ccccc23)cc1,8.9,18.0,8.1%,2.3%,·,·
Cc1cc(NCCCN(C)C)n2c(nc3ccccc32)c1C#N,-3.3,-3.0,12.0%,5.5%[0.00184 µM],-17.0%,-10.0%
NS(=O)(=O)c1ccc(CCNC(=O)C2CCN(S(=O)(=O)c3cnc[nH]3)CC2)cc1,0.9,-3.1,10.0%,7.8%,4.6%,?
CC(C)(C)c1ccc(C(=O)N/N=C/c2ccccn2)cc1,45.4*,84.7*,-28.9%,?,·,·
Cc1cc(OCC(=O)NNC(=O)c2ccncc2)ccc1C(C)C,·,·,9.8%,?,-29.5%,-9.2%
O=C1c2cccc3cccc(c23)C(=O)N1CCN1CCN(CC(O)COCc2ccc(Cl)cc2)CC1 (stereo not given),-0.4,-8.6,?,?,?,18.4µM*
COc1ccc(CN(C(=O)Cc2c[nH]c3ccccc23)C(C(=O)NC2CCCCC2)c2ccc(C)o2)cc1 (stereo not given),15.6,-11.6,5.22µM*,5.22µM*,7.3µM*,7.3µM*
COc1ccc(CCN2C(=O)CC(NCc3ccc4c(c3)OCO4)C2=O)cc1OC (stereo not given),-4.8,-7.5,?,?,1.2%[46.1 µM],8.9%
COc1cc(NC(=O)c2ccccc2Cl)ccc1NC(=O)c1ccco1,40.8*,58.9,440.2%,122.9%,19.2%,-22.6%
SMILES,Cycloheximide cs,Shiga toxin inh,Pf growth 96h,Pf growth 48h,Marburg entry inh,Lassa entry inh
Cc1cccc(/C(N)=N/OC(=O)c2ccc(Br)o2)c1,90.9*,90.0*,55.3%,133.9%,8.6%,0.7%
COc1ccc(S(=O)(=O)Nc2cc(C(C)C)c(O)cc2C)cc1,-3.9,-9.2,4.7%,-13.4%,-15.0%,15.3%
O=S(=O)(c1ccc(S(=O)(=O)N2CCCC2)cc1)N1CCCCCC1,-2.0,-10.4,-1.7%[5.75 µM],-4.8%,15.5%,-19.7%
Cc1cc(/C=N/NC(N)=S)c(C)n1-c1ccc(Cl)c(Cl)c1,-1.3,-46.9,11.7µM*,13.1µM*,?,?
COc1cc(NC(=O)COc2ccc3c(C)cc(=O)oc3c2C)cc(OC)c1OC,8.2,-7.1,?,?,·,·
COc1ccc(NC(=O)CN(c2cc(C)cc(C)c2)S(=O)(=O)c2c(C)noc2C)cc1Cl,·,·,·,·,-11.9%[46.1 µM],-0.3%[46.1 µM]
O=C(NCc1ccc2c(c1)OCO2)C1CCCN1C(=O)Nc1cccc(F)c1 (stereo not given),7.4,13.7,-1.1%,?,-0.4%,3.0%
COc1ccc(C(=O)/C=C/C(=O)N(CC(=O)NC2CCCCC2)Cc2cccs2)c(O)c1,1.1,8.8,14.4%,?,·,·
CCC(C)Nc1ccc(NC(C)CC)cc1 (stereo not given),·,·,1.17µM*,1.04µM*,·,·
Cc1c(NC(=O)c2ccccc2F)cccc1-c1nc2cccnc2s1,·,·,·,·,-14.9%[46.1 µM],-11.9%[46.1 µM]
COCC1CCN(C(=O)C2CCC(=O)N(Cc3ccc(Cl)cc3)C2)CC1 (stereo not given),-2.9,2.2,?,18.5%,3.9%,7.1%
Cc1ccccc1N/C(=C(/C(Cl)=C(Cl)Cl)[N+](=O)[O-])n1nnc2ccccc21,-2.2,13.4,?,7.0%,7.9%,-0.2%
c1ccc(CNc2ncnc3c2cnn3-c2ccccc2)cc1,12.9*,44.5,2.3%,58.5%,-28.3%,-19.0%
CCN(CC)S(=O)(=O)c1ccc2c(c1)nc(CCC(=O)OCC(=O)Nc1cc(Cl)cc(Cl)c1)n2C,7.3,-0.4,5.1%,34.2%,-0.4%,1.8%
Cc1cc(Cl)ccc1Oc1ncc(-c2ccc(Cl)cc2)cn1,-2.8,-8.2,34.5%,7.3%,7.3%,?
O=C(NCc1ccc2c(c1)OCO2)Nc1ccc(Cl)cc1,24.8*,23.8,?,13.4%,·,·
Cc1ccc(C)c(OCCn2cc(/C=C(\C#N)C(=O)NCc3ccco3)c3ccccc32)c1,-1.6,-8.0,-0.3%,9.28µM*,?,1.7%
CCOC(=O)c1c(C)n(C)c2ccc(OC)c(NC(=O)CN3CCN(Cc4ccccc4)CC3)c12,-2.6,-12.6,25.8%,10.4µM*,4.0%,0.1%
Cc1cccc(NC(=O)CSc2nccn2Cc2ccco2)c1C,17.7*,53.3,44.7%,26.0%,9.9%[46.1 µM],10.8%[46.1 µM]
NC(=O)COC(=O)CC(c1ccccc1)c1ccccc1,-2.2,-17.8,21.2%,?,4.7%[46.1 µM],9.3%
O=C(Nc1cc2c(cc1Br)OCCO2)c1ccco1,39.7*,+,322.3%,336.3%,?,29.8%
